# tim23-1 inh: growth inhibitors of tim23-1 mutant yeast; S. cerevisiae tim23-1 growth, BacTiter-Glo luminescence, 24 h; inhibition, % at 20 µM; actives 1.3% (n = 330,000); AID 463212;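 active = growth inhibition of the mutant yeast at or above 50%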;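 note: temperature-sensitive mutant grown at 25 °C; plate controls were DMSO-treated mutant yeast for no effect and medium wells lacking yeast for full effect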
# TIM10 inh: inhibits growth of TIM10 yeast strain; inhibition, % at 10 µM; actives 1.4% (n = 330,000); AID 463195; S. cerevisiae TIM10 strain growth, BacTiter-Glo luminescence, 24 h;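 active = inhibition of 40% or more at the single tested concentration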;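 note: wild-type TIM10 isogenic control strain grown at permissive 25 °C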
# tim10-1 inh: growth inhibitors of tim10-1 mutant yeast; S. cerevisiae tim10-1 ts strain growth, BacTiter-Glo, 24 h; inhibition, % at 20 µM; actives 2.2% (n = 330,000); AID 463190;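 active = inhibition of at least 40%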;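 note: mutant grown at 25 °C; 0% = DMSO wells with yeast and 100% = wells holding no yeast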
# MPTP inh: inhibitors of mitochondrial permeability transition pore. inhibition, % at 10 µM. actives 1.4% (n = 360,000). AID 602449. isolated mouse mitochondria, Ca2+ swelling absorbance, 30 min;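 active = inhibition of 50% or more, scaled per plate between neutral and stimulator controls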;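 note: 0% = DMSO wells given calcium and 100% = 1 mM EGTA wells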
# Mdm2-MdmX inh: inhibitors of human Mdm2/MdmX interaction. O15151+Q00987. SaOS-2 split-luciferase Mdm2/MdmX complementation, luminescence. inhibition, % at 8 µM. actives 3% (n = 330,000). AID 485346;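 active = inhibition of at least 50% at 8 µM in the primary screen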
# tim10-1 conf: tim10-1 yeast growth inhibition, confirmed; shares compounds with tim10-1 inh; S. cerevisiae tim10-1 ts strain growth, BacTiter-Glo, 24 h; inhibition, % at 20 µM; actives 56% (n = 7,400);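 active = inhibition of yeast growth at or above a set limit in either of two repeat tests at 20 µM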;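 note: tim10-1 mutant grown at permissive 25 °C to find synthetic lethal compounds; 0% = DMSO yeast wells and 100% = medium wells without yeast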
# TIM10 conf: confirmation of TIM10 yeast growth inhibitors; shares compounds with TIM10 inh; S. cerevisiae tim10 strain growth, BacTiter-Glo luminescence, 24 h; inhibition, % at 10 µM; actives 63% (n = 4,600); AID 463215;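 active = inhibition of yeast growth at or above a set limit in either of two replicates at 10 µM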;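 note: this counterscreen used the strain with wild-type TIM10; 0% = yeast with DMSO and 100% = medium wells lacking yeast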
# tim23-1 conf: tim23-1 yeast growth inhibition, confirmed; shares compounds with tim23-1 inh; AID 463218; S. cerevisiae tim23-1 growth, BacTiter-Glo luminescence, 24 h; inhibition, % at 20 µM; actives 83% (n = 4,400);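 active = inhibition above about 39% in either of two replicate wells at 20 µM, limit read from the data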;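 note: temperature-sensitive tim23-1 mutant grown at 25 °C; 0% = DMSO wells with yeast and 100% = medium wells without yeast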
# Starred values were filed as active, the others as inactive; / = not tested or not shown. The list is not random: actives were taken first. Their share in the collection is about 6.3%.
SMILES,tim23-1 inh,TIM10 inh,tim10-1 inh,MPTP inh,Mdm2-MdmX inh,tim10-1 conf,TIM10 conf,tim23-1 conf
COCCNC(=O)/C(C#N)=C/c1ccc2c(c1)OCO2,20,9,30,0,15,/,/,/
C[C@H](CO)N1C[C@H](C)[C@@H](CN(C)C(=O)c2cnccn2)Oc2cc(C#CCC3CCCC3)ccc2S1(=O)=O,/,/,/,-1,/,/,/,/
O=C(NCCN1C(=O)S/C(=C\c2ccc(Cl)cc2Cl)C1=O)C1=COCCO1,57*,47*,41*,-1,7,47*,48*,67*
Fc1ccc(NC(=S)Nc2cccc3ccccc23)cc1,52*,24,43*,17,-38,27,/,45*
Nc1cc(Cl)nc(N/N=C/c2c(O)ccc3ccccc23)n1,66*,45*,50*,-1,-48,38*,-9,70*
Cc1ccc(/C(N)=N/OC(=O)Cc2cccc3ccccc23)cc1,50*,62*,57*,0,15,58*,54*,46*
CC1=NN(C(N)=S)C(=O)C1N=Nc1c(Cl)cc([N+](=O)[O-])cc1Cl (stereo unspecified),38,11,40,48,-23,/,/,/
Cc1ccc2nc(SCc3ccc([N+](=O)[O-])cc3)[nH]c2c1,79*,55*,42*,2,-36,42*,24,79*
Cc1ccc(-n2nnnc2SCC(=O)N2CCc3ccccc3C2)cc1,54*,41*,46*,0,21,41*,34*,41*
Cc1cc(C)c2sc(C)[n+](CCCS(=O)(=O)[O-])c2c1,4,-5,-1,0,21,/,/,/
Cc1ccc(-c2nc3cccnc3s2)cc1NS(=O)(=O)c1cccs1,58*,6,43*,1,-42,32*,/,53*
N#C/C(=C\c1ccccn1)c1nc2ccccc2s1,65*,78*,83*,-1,22,87*,82*,34
N/C(=N\OC(=O)C12CC3CC(CC(C3)C1)C2)c1ccccn1,51*,41*,62*,1,44,44*,-16,49*
COc1ccc(/C(C)=N/NC(=S)NCc2ccco2)cc1,51*,33,41*,2,-9,48*,/,54*
Cc1ccc(OCC(=O)NNC(=O)C(C)Sc2ncnc3sc(C)c(C)c23)cc1 (stereo unspecified),41,55*,42*,5,9,42*,16,/
C=CCOn1c(=O)c(-c2cccs2)[n+]([O-])c2ccccc21,61*,41*,53*,6,13,21,33*,70*
CCCC[C@@H]1CC2=C(C(=O)OC(C)(C)O2)[C@@H](c2ccc(Cl)cc2)O1,/,/,/,2,/,/,/,/
COc1ccc(N=CC2CCCCC2=O)c([N+](=O)[O-])c1 (stereo unspecified),/,/,/,6,/,/,/,/
O=c1cc(-c2ccccc2)cc(-c2ccccc2)n1O,80*,17,47*,1,28,28,/,68*
Cc1ccc(S(=O)(=O)N2C[C@H]3C(=O)C[C@@H](c4ccccc4)N(S(=O)(=O)c4ccc(C)cc4)[C@H]3C[C@H]2c2ccccc2F)cc1,/,/,/,0,/,/,/,/
CC(C)(C)C(=O)NC(=S)Nc1ccccc1N1CCCC1,6,26,39,0,28,/,/,/
O=C(/C=C/c1ccc([N+](=O)[O-])cc1)c1ccco1,28,-15,10,0,10,/,/,/
COC(=O)C(=Cc1ccncc1)c1cccc2ccccc12,/,/,/,0,/,/,/,/
C=CCN(c1ccc(F)cc1)S(=O)(=O)c1cc(C(=O)NC2CC2)ccc1Cl,/,/,/,2,/,/,/,/
Cc1ccc(S/C=C\C(=O)c2ccccc2)cc1,58*,44*,49*,2,13,46*,55*,62*
SMILES,tim23-1 inh,TIM10 inh,tim10-1 inh,MPTP inh,Mdm2-MdmX inh,tim10-1 conf,TIM10 conf,tim23-1 conf
FC(F)Oc1ccc(-c2csc(=Nc3cccnc3)n2CC2CCCO2)cc1 (stereo unspecified),41,34,32,4,6,/,/,/
COc1ccc(N=C(C)C2C(=O)c3ccccc3C2=O)cc1,/,/,/,0,/,/,/,/
CC1(C)Cc2ccccc2-c2nc3n(c(=O)c21)CCCS3,51*,26,42*,-2,26,33*,/,60*
COc1ccc(OC)c(CCNC(=O)c2ccc3c(c2)N(Cc2ccccc2)CCS3)c1,15,-7,12,1,29,/,/,/
Fc1ccc(-n2cc(-c3ccccc3)c3c(=S)nc[nH]c32)cc1,65*,24,63*,0,34,13,/,33
COc1ccc(S(=O)(=O)N2CCCCC2)cc1NC(=O)Cc1ccc(Br)cc1,/,/,/,1,/,/,/,/
CN(Cc1ccccc1)C(=O)c1ccc(NC(=O)Cc2ccc(NC(=O)C3CCN(C(=O)c4ccccc4)CC3)cc2)cc1,/,/,/,0,/,/,/,/
COc1ccc(-n2ccnc(SCC(=O)NC3CCCC3)c2=O)cc1,5,10,19,0,-22,/,/,/
O=S(=O)(c1ccc2nc(Nc3ccccc3)ccc2c1)N1CCCCC1,50*,23,50*,-1,33,30,/,42*
Cc1c(C)n(CC(O)CN2C(=O)c3ccccc3S2(=O)=O)c2ccccc12 (stereo unspecified),74*,43*,66*,-1,11,65*,49*,89*
Cc1cc(NC(=O)CSc2nc3cc(Cl)ccc3c(=O)n2CC(C)C)no1,-32,-25,-23,/,1,/,/,/
Cc1cc(C)cc(NC(=O)C(Sc2nnc(C)c(=O)[nH]2)c2ccccc2)c1 (stereo unspecified),3,-7,-4,1,-5,/,/,/
CCOc1cccc(NCc2cc3c(C(C)(C)C)nn(-c4ccccc4)c3[nH]c2=O)c1,68*,42*,50*,4,30,42*,25,65*
Cc1ccc([C@H]2C[C@H](O)[C@@H](n3cc(COC(=O)c4ccccc4)nn3)CN2Cc2cccs2)cc1,/,/,/,1,/,/,/,/
CC1CCCCC1NC(=O)/C(C#N)=C/c1ccc2c(c1)OCCO2 (stereo unspecified),63*,55*,50*,/,-23,53*,5,62*
O=C(O)CSc1ncnc2sc(-c3ccccc3)cc12,5,-3,1,0,22,/,/,/
CC(=O)c1c(C)[nH]c(C(=O)CSc2nnc(-c3ccco3)n2Cc2ccccc2)c1C,24,7,17,6,23,/,/,/
CN(C)c1ccc(CNc2ccc3c(c2)ncn3C)cc1,17,-9,8,/,-2,/,/,/

# Screens (PubChem BioAssay)
